{
  "source": "paper PMC6792352",
  "about": "“Limited Chemical Structural Diversity Found to Modulate Thyroid Hormone Receptor in the Tox21 Chemical Library” (Environmental Health Perspectives, 2019)",
  "note": "Structures can show the parent of a compound that is named as a salt.",
  "data": [
    {"test_system": "thyroid hormone receptor (endogenous TRα and TRβ)", "set-up": "species or system GH3-TRE-Luc (rat pituitary); GH3-TRE-Luc luciferase reporter, antagonist mode against 1 nM T3, loss of signal, qHTS", "details": "read-out: Average AC50 (uM) GH3-TRE-Antag, antagonist mode, 1 nM T3, no GH3 cytotoxicity hit", "units": {"AC50": "µM"}, "values": [
      {"compound": "CN(C)c1ccc(SC#N)cc1", "note": "[4-(Dimethylamino)phenylthiocyanate]", "AC50": 59.1},
      {"compound": "CCCCCC[C@@H](O)C/C=C\\CCCCCCCC(=O)O", "note": "[Potassium ricinoleate]", "AC50": 31.8},
      {"compound": "O=C1c2ccccc2C(=O)C1(O)O", "note": "[Ninhydrin]", "AC50": 80},
      {"compound": "[H]/N=C(\\N/C(=N/[H])Nc1ccc(Cl)cc1)NC(C)C", "note": "[Proguanil hydrochloride]", "AC50": 2.32},
      {"compound": "COc1ccc(C(=O)c2ccc(O)cc2)c(OC)c1", "note": "[(2,4-dimethoxyphenyl)(4-hydroxyphenyl)methanone]", "AC50": 54.9},
      {"compound": "CCCCCCCCc1ccc(S(=O)(=O)O)cc1", "note": "[Sodium 4-octylbenzenesulfonate]", "AC50": 53},
      {"compound": "CC(C)C(C(=O)OC(C#N)c1cccc(Oc2ccccc2)c1)c1ccc(OC(F)F)cc1", "note": "(stereo not shown) [Flucythrinate]", "AC50": 32.5},
      {"compound": "CNC(=O)c1ccccc1Sc1ccc2c(/C=C/c3ccccn3)n[nH]c2c1", "note": "[Axitinib]", "AC50": 0.777},
      {"compound": "COC(=O)[C@H]1[C@H]2C[C@@H]3c4[nH]c5cc(OC)ccc5c4CCN3C[C@H]2C[C@@H](OC(=O)COc2ccc(OC)cc2)[C@@H]1OC", "note": "[Mefeserpine]", "AC50": 21.6},
      {"compound": "Cc1cc(C(F)(C(F)(F)F)C(F)(F)F)ccc1NC(=O)c1cccc(I)c1C(=O)NC(C)(C)CS(C)(=O)=O", "note": "[Flubendiamide]", "AC50": 33.5},
      {"compound": "CN[C@H]1C[C@@H](N)[C@H](O)[C@@H](O[C@@H]2O[C@H](CO)[C@H](O)[C@@H]3OC4(O[C@H]23)O[C@H]([C@@H](N)CO)[C@H](O)[C@H](O)[C@H]4O)[C@@H]1O", "note": "(stereo partly shown) [Hygromycin B]", "AC50": 12.9},
      {"compound": "OCc1c[nH]c2ccccc12", "note": "[Indole-3-carbinol]", "AC50": 58.4},
      {"compound": "CC1(C)[C@H](C(=O)O[C@H](C#N)c2cccc(Oc3ccccc3)c2)[C@@H]1C=C(Br)Br", "note": "[Deltamethrin]", "AC50": 76.3},
      {"compound": "CCCCOC(=O)c1ccc(O)cc1", "note": "[Butylparaben]", "AC50": "> 50"},
      {"compound": "CC(=O)OCC(=O)[C@H]1CC[C@H]2[C@@H]3CCC4=CC(=O)CC[C@]4(C)[C@H]3CC[C@]12C", "note": "[Deoxycorticosterone acetate]", "AC50": 25.2},
      {"compound": "Cl[C@H]1[C@H](Cl)[C@@H](Cl)[C@@H](Cl)[C@H](Cl)[C@H]1Cl", "note": "[Lindane]", "AC50": 81.2},
      {"compound": "C=CC(C)(O)CC/C=C(\\C)CCC=C(C)C", "note": "(stereo not drawn) [trans-Nerolidol]", "AC50": 9.85},
      {"compound": "COc1cccc(N)c1", "note": "[3-Methoxyaniline]", "AC50": 80.8},
      {"compound": "NNC(N)=S", "note": "[Thiosemicarbazide]", "AC50": 59.3},
      {"compound": "CC(C)(O)c1cnn2c(-c3ccc(F)c(-c4c(F)cccc4C#N)c3)cnc2n1", "note": "[PharmaGSID_47330]", "AC50": 42.1},
      {"compound": "CCCCCCCCCCCCCCn1cc[n+](C)c1", "note": "[1-Methyl-3-tetradecylimidazolium hexafluorophosphate]", "AC50": 68.5},
      {"compound": "C[C@]12CC[C@H]3[C@@H](CC[C@@]45O[C@@H]4C(O)=C(C#N)C[C@]35C)[C@@H]1CC[C@@H]2O", "note": "[Trilostane]", "AC50": "> 50"},
      {"compound": "CC[C@H]1OC(=O)[C@H](C)C(=O)[C@H](C)[C@@H](O[C@@H]2O[C@H](C)C[C@H](N(C)C)[C@H]2O)[C@](C)(OC)C[C@@H](C)C(=O)[C@H](C)[C@H]2N(CCCCn3cnc(-c4cccnc4)c3)C(=O)O[C@]12C", "note": "[Telithromycin]", "AC50": 22.2},
      {"compound": "CC/C=C/CCCCCCCCC1CC(=O)OC1=O", "note": "(stereo not shown) [(Tetrapropenyl)succinic anhydride]", "AC50": 65.5},
      {"compound": "CC/C=C\\CC/C=C/C=O", "note": "[trans-2,cis-6-Nonadienal]", "AC50": 69.9}
    ]}
  ]
}
